# According to PubChem BioAssay (NCATS):
# Where “and” joins values, the source holds several entries; their conditions need not be identical. Equal values may be shown once. Results filed as inconclusive are left out. Calls of active or inactive are those of the source. Calls come from the whole dose curve; as a rule, active = well fitted inhibition curve with a large enough effect; inconclusive = small, poorly fitted or top-dose-only effect; inactive = flat fitted curve, though single readings scatter.
# Target: Ubiquitin carboxyl-terminal hydrolase 2 (Homo sapiens) (UniProt O75604)
# Sequence (O75604 whole entry, looked up): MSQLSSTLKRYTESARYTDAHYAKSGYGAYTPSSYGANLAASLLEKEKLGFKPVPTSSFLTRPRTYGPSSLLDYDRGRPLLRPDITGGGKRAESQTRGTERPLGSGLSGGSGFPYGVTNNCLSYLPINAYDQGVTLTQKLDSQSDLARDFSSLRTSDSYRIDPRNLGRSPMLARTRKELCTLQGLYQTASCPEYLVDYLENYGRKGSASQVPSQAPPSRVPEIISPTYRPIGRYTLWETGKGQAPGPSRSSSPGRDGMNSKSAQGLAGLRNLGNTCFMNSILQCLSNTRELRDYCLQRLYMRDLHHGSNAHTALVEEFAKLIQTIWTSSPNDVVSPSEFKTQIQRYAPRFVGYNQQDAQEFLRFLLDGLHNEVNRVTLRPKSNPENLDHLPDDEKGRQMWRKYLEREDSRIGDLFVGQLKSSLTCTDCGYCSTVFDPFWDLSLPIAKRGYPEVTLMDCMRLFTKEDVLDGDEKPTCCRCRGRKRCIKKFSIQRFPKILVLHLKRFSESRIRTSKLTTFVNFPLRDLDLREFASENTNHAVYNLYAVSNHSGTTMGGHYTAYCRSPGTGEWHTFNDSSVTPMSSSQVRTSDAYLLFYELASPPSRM
# Assay: qHTS for Inhibitors of Ubiquitin-specific Protease USP2a Using CHOP2 as the Reporter: K484 Substrate (AID 652173); note: nearly all actives have a fitted effect of over 70% in size
# Details: USP2 cleavage of DiUb K48 IQF substrate, fluorescence; series mostly up to 57.5 µM
# Source text: Homeostasis of cellular proteins is maintained through a combination of synthesis and degradation. The pathway that accounts for the majority of protein degradation is the ubiquitin-proteasomal pathway. Ubiquitin (Ub) is highly conserved in all cells and the generation of a multi-Ub chain typically targets proteins for degradation by the proteasome. However, ubiquitination is highly reversible and dynamic. Deubiquitination, the reverse process, is catalyzed through the action of enzymes referred to as isopeptidases or deubiquitinating enzymes (DUBs). This group of enzymes is collectively responsible for maintaining adequate pools of free ubiquitin and regulating the ubiquitination status of cellular proteins. The class of DUBs referred to as the ubiquitin-specific proteases (USP) family functions endoproteolytically to cleave Ub chains from a wide range of protein substrates. USP2a deubiquitinates fatty acid synthase (FASN) which has recently been identified as an emerging oncology target. To identify inhibitors of USP2a a cell-free qHTS assay was employed. Confirmed qHTS active compounds were tested in orthogonal USP2 assays utilizing a di-ubiquitin substrate labeled with a quencher on one ubiquitin and a fluorescent compound on the other, i.e. the substrate has internally quenched fluorescence or IQF (Lifesensors). In the presence of active USP2, the diubiquitin (DiUb) is cleaved and the fluorescence at 598 nm increases. This assay is run in kinetic mode. Upon inhibition of USP2, the fluorescence signal from cleaved substrate increases less over time than in the absence of an inhibitor. This assay was also used during SAR. The buffer consisted of 20 mM Tris pH 8, 2 mM beta-mercaptoethanol and 0.05% Chaps, and the assay was run in black solid-bottom Greiner plates. NIH Molecular Libraries Probe Centers Network [MLPCN] NIH Chemical Genomics Center [NCGC] MLSCN Grant: MH079852 PI Name: Benjamin Nicholson, Progenra Inc, Malvern, PA
# 3 uL of 5 nM USP2 (or no enzyme) was dispensed in assay buffer was dispensed into a 1536-well plate and then compounds were added through pinning. 1 uL of 100 nM DiUb K48-4IQF subtsrate was added before fluoresence on the ViewLux in kinetic moder (Ex 525/Em 598).
# Potency is the fitted concentration of half-maximal effect.
row,SMILES,Potency
1,Cc1ccc([S+](=O)([O-])n2cc(Cc3ccc(-c4ccccc4)cc3)c3ccccc32)cc1,inactive
2,Cc1ccc(S(=O)(=O)Nc2ccc(C(=O)Nc3nc(-c4ccccc4)cs3)c(Cl)c2)cc1,1.93 µM (active)
3,Cc1ccc(S(=O)(=O)Nc2ccc(C)cc2C(=O)Nc2nc(-c3ccccc3)cs2)cc1,1.93 µM (active)
4,O=S(=O)(Nc1nccs1)c1ccc(Nc2nc(-c3ccccc3)cs2)cc1,inactive
5,Cc1ccc(-c2cc(C(=O)Nc3ccc(S(N)(=O)=O)cc3)c3ccccc3n2)cc1C,7.69 µM (active)
6,Cc1ccc(S(=O)(=O)Nc2ccccc2CNc2nc(-c3ccccc3)cs2)cc1,6.11 µM (active)
7,CC(=O)Nc1ccc(S(=O)(=O)Nc2nccs2)cc1,inactive
8,Cc1ccc(S(=O)(=O)Nc2ccc(C(=O)Nc3ncc(-c4ccccc4)s3)cc2)cc1,2.43 µM (active)
9,Cc1ccc(S(=O)(=O)Nc2cccc(C(=O)Nc3nc(-c4ccccc4)cs3)c2)cc1,3.43 µM (active)
10,O=C(Nc1ccc(S(=O)(=O)Nc2nccs2)cc1)c1ccnc(-c2ccccc2)c1,13.7 µM (active)
11,Cc1cccc2c(C(=O)O)cc(Cl)nc12,inactive
12,CC(C)C1CCC(C(=O)Nc2ccc(S(=O)(=O)Nc3nccs3)cc2)CC1 (stereo not given),10.9 µM (active)
13,COc1ccccc1C(=O)Nc1nc(-c2ccccc2)cs1,10.9 µM (active)
14,COc1c(NS(=O)(=O)c2ccc(C)cc2)cccc1C(=O)Nc1nc(-c2ccccc2)cs1,3.06 µM (active)
15,Cc1ccc(S(=O)(=O)Nc2ccccc2C(=O)Nc2nc(-c3ccccc3)c(C)s2)cc1,1.93 µM (active)
16,Cc1ccc(S(=O)(=O)Nc2cnccc2C(=O)Nc2nc(-c3ccc(-c4ccccc4)cc3)cs2)cc1,2.17 µM (active)
17,Cc1ccc(S(=O)(=O)Nc2ccc(Cl)cc2C(=O)Nc2nc(-c3ccccc3)cs2)cc1,1.09 µM (active) and 1.72 µM (active)
18,Cc1ccc(-c2csc(NC(=O)c3ccccc3NS(=O)(=O)c3ccc(C)cc3)n2)cc1,1.93 µM (active)
19,CC(C)(C)OC(=O)N1CCC(C(=O)Nc2ccc([S+](=O)([O-])Nc3nccs3)cc2)CC1,inactive
20,CCCCC(=O)N1CCC(C(=O)Nc2ccc([S+](=O)([O-])Nc3nccs3)cc2)CC1,inactive

row,SMILES,Potency
1,Cc1ccc(-c2cc(C(=O)Nc3ccc(C(=O)O)cc3)c3ccccc3n2)cc1C,21.7 µM (active)
2,Cc1ccc(-c2cc(C(=O)Nc3ccccc3)c3ccccc3n2)cc1C,24.3 µM (active)
3,Cc1ccc(S(=O)(=O)Nc2cc3c(cc2C(=O)Nc2nc(-c4ccccc4)cs2)OCO3)cc1,1.37 µM (active)
4,Cc1ccc(-c2cc(C(=O)Nc3ccccc3Cl)c3ccccc3n2)cc1C,13.7 µM (active)
5,Cc1ccc(S(=O)(=O)NCC(=O)Nc2nc(-c3ccccc3)cs2)cc1,19.3 µM (active)
6,O=C(Nc1ccc([S+](=O)([O-])Nc2nccs2)cc1)c1ccn[nH]1,inactive
7,O=C(Nc1ccc(S(=O)(=O)Nc2nccs2)cc1)C1CCC2(CCC2)CC1,24.3 µM (active)
8,O=C(CCc1ccccc1)Nc1ccc(S(=O)(=O)Nc2nccs2)cc1,inactive
9,O=C(Nc1ccc(S(=O)(=O)Nc2nccs2)cc1)c1cccnc1,inactive
10,Cc1ccc(S(=O)(=O)Nc2cnccc2C(=O)Nc2nc(C3CCC3)cs2)cc1,17.2 µM (active)
11,CC(=O)NS(=O)(=O)c1ccc(NC(=O)c2cc(-c3ccc(C)c(C)c3)nc3ccccc23)cc1,12.2 µM (active)
12,N#Cc1ccc(N[S+](=O)([O-])c2ccc(Nc3nc(-c4ccccc4)cs3)cc2)cc1,inactive
13,CC1(C)CC(C(=O)Nc2ccc([S+](=O)([O-])Nc3nccs3)cc2)C1,inactive
14,COc1cc(NS(=O)(=O)c2ccc(C)cc2)c(C(=O)Nc2nc(-c3ccccc3)cs2)cc1OC,2.17 µM (active)
15,Cc1ccc(NS(=O)(=O)c2ccccc2C(=O)Nc2nc(-c3ccccc3)cs2)cc1,3.43 µM (active)
16,CC1CC1C(=O)Nc1ccc([S+](=O)([O-])Nc2nccs2)cc1 (stereo not given),inactive
17,Cc1ccc(S(=O)(=O)Nc2ccc(F)cc2C(=O)Nc2nc(-c3ccccc3)cs2)cc1,1.93 µM (active)
18,Cc1ccc(-c2cc(C(=O)Nc3ccc(-n4cccn4)cc3)c3ccccc3n2)cc1C,8.63 µM (active)
19,Cc1ccc(S(=O)(=O)Nc2cnccc2C(=O)Nc2nc(-c3ccc(Cl)c(Cl)c3)cs2)cc1,3.06 µM (active)
20,Cc1ccc(S(=O)(=O)Nc2ccc(Br)cc2C(=O)Nc2nc(-c3ccccc3)cs2)cc1,0.968 µM (active)
